# Screens from PubChem BioAssay.
# Sampled rows, rich in hits. Any-hit rate of the full collection: about 9%.
# ALOX12 inh: ALOX12 (human) lipoxygenase inhibition; P18054; purified 12hLO, xylenol orange hydroperoxide absorbance; Potency, µM (top dose mostly 108 µM), for the others: top-dose activity change, negative = inhibition, actives largely listed as inhibitors; hit rate 1.1% among 580,000; further: on the % scale 0 is the no-effect control and ±100 the full control effect
#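 Purified human 12hLO at 150 nM in 25 mM Hepes, 0.01% Triton X-100, pH 7.0, preincubated 15 min at room temperature with compound. Reaction started with 40 uM arachidonic acid, 30 min at room temperature. Hydroperoxide measured by Fe-xylenol orange, 573/405 nm absorbance ratio.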
# PLK1 PBD inh: PLK1 (human) polo-box domain binding inhibition; Plk1 PBD binding of FITC phosphopeptide, fluorescence polarization; Potency, µM, for inactives: max response, negative = inhibition, actives largely listed as inhibitors; hit rate 2.8% among 360,000; AID 720504; further: series mostly up to about 57 µM; on the % scale 0 is the no-effect control and ±100 the full control effect; nearly all actives have a fitted effect of over 65% in size
# HP1b binding inh: HP1-beta chromodomain-methylated histone interaction inhibition | P83916 | hit rate 0.56% among 390,000 | AlphaScreen HP1-beta / biotin-H3K9me3 peptide binding | Potency, µM (series often up to 114 µM), for the others: at the top dose activity change, negative = inhibition, usual class: inhibitors; further: nearly all actives have a fitted effect of over 70% in size
#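 HP1-beta protein (50 nM final) preincubated 30 min at room temperature with biotinylated H3(1-18)K9me3 peptide (50 nM) in PBS pH 7.4, 0.01% Tween-20, then compound added for 30 min. AlphaScreen streptavidin donor/nickel chelate acceptor beads (10 ug/mL final), 30 min dark, luminescence read.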
# G9a inh: inhibitors of human histone lysine methyltransferase G9a | G9a H3K9 monomethylation, AlphaScreen, 2 h | hit rate 8.8% among 350,000 | Potency, µM (series often up to 102 µM), inactives show top-dose activity, negative = inhibition, actives largely listed as inhibitors; further: on the % scale 0 is the no-effect control and ±100 the full control effect; nearly all actives have a fitted effect of over 75% in size
#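 AlphaScreen read-out: biotin-H3K9 peptide (500 nM) methylation by 20 nM enzyme with 20 uM SAM, 2 h at room temperature after 15 min compound preincubation; anti-monomethyl H3K9 antibody plus donor/acceptor beads, 10 min dark.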
# JMJD2A Tudor inh: inhibitors of human JMJD2A Tudor domain. Potency, µM (titrated, usually from 114 µM), inactives show at the highest dose activity change, negative = inhibition, usual class: inhibitors. hit rate 4.4% among 390,000. O75164. AlphaScreen JMJD2A-Tudor / H3K4me3 peptide binding; further: on the % scale 0 is the no-effect control and ±100 the full control effect; nearly all actives have a fitted effect of over 50% in size
# BAZ2B inh: blocks human BAZ2B; Q9UIF8; AlphaScreen BAZ2B-H3K14Ac peptide displacement; hit rate 4.4% among 360,000; Potency, µM (highest dose often 114 µM), for inactives: at the top dose activity change, negative = inhibition, actives largely listed as inhibitors; further: on the % scale 0 is the no-effect control and ±100 the full control effect; nearly all actives have a fitted effect of over 60% in size
#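 Protein-peptide AlphaScreen: BAZ2B 50 nM, b-H3K14Ac 50 nM, 1x PBS pH 7.4 + 0.01% Tween-20. Preincubation 30 min RT; cpd 30 min RT (top 110 uM); beads 20 min RT, light-protected.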
# Active calls of the source: *; i = inactive; u = inconclusive; x = not tested or not shown; [ ] = another dose, or the depositor's remark. The call rests on the fitted dose curve; in most records, active means well fitted curve in the direction sought with a large enough effect; inconclusive means small, poorly fitted or top-dose-only effect, or another doubt; inactive means no such curve, though single readings can be large; an effect the other way counts as inactive or inconclusive. Potency means the concentration at half of the fitted maximal effect.
SMILES,ALOX12 inh,PLK1 PBD inh,HP1b binding inh,G9a inh,JMJD2A Tudor inh,BAZ2B inh
COc1ccc(C2CC(c3ccccc3)=NN2c2ccc(N)cc2)cc1 (stereo not drawn),u,-5%,u,45µM*,u,40µM*
COC(=O)c1ccc(CSC2=NC[C@@H]3[C@@H]4C(=O)N(Cc5ccccc5)C(=O)[C@@H]4[C@](Cc4ccccc4)(C(=O)OC)N23)cc1,-26%,-4%,-4%,x,79µM*,x
O=C(O)c1[nH]c2ccccc2c1NS(=O)(=O)c1ccc(F)cc1,12%,u,2%,71µM*,-21%,u
CC1(COc2ccccc2)COc2ccc(C(=O)NCCc3cnc[nH]3)cc2N1 (stereo not drawn),16%[176 µM],x,x,x,x,x
CCOc1ccccc1N(CC(=O)N(C)Cc1ccccc1)S(=O)(=O)c1ccccc1,4%,2%,2%,-4%,-20%,-35%
O=C(Nc1ccc(Nc2ccccc2)cc1)c1cccc(F)c1,-9%,-8%,5%,x,u,-15%
COc1ccc(C/C(C)=N/NC(=S)Nc2ccc(C(C)C)cc2)cc1,u,-14%,22%,7.9µM*,7.9µM*,-36%
CCOC(=O)C1=C(Cc2ccc(C)cc2)C(=O)c2ccccc2C1=O,11µM*,x,x,8.9µM*,x,22µM*
Cc1cc2[nH]c(=O)c(=O)[nH]c2cc1S(=O)(=O)NCc1ccccc1,9%,-5%,15%[57 µM],27%,-1%,-3%
O=C(Oc1ccc2c(c1)OCO2)c1cc2c(s1)CCC2,u,-28%,u,-31%[59 µM],32µM*,-126%
CCN(CC)c1ccc(/C=C/C(=O)C2C(=O)C=C(C)OC2=O)cc1 (stereo not drawn),4%,93%,23%,u,-6%,-29%
Cc1nc(Nc2cccc(Cl)c2)c2oc3ccccc3c2n1,u,-6%,11%,71µM*,-9%,-27%
COc1ccc(C=C(C(C)=O)C(=O)c2ccccc2)cc1,9%,-11%,x,x,x,x
O=C([C@@H]1C[C@H](F)CN1C(=O)c1ccc(OC(F)(F)F)cc1)N1CCCCC1,3%,x,x,x,x,x
COc1cc(C(=O)Oc2ccc3c(=O)c(Oc4ccc(C(C)(C)C)cc4)coc3c2)cc(OC)c1OC,2%,x,x,x,x,x
CC(=O)N1[C@H](Cc2ccccc2)C=C[C@]1(C)C(=O)NCCc1c[nH]c2ccccc12,-4%,-17%,6%,u,-24%,-32%
COc1ccccc1-c1cc(C(=O)O)c2cc(C)cc(C)c2n1,28µM*,x,x,x,x,x
CCC(c1nnc(SCCNCCO)n1CCN1CCOCC1)N(C)C (stereo not drawn),0%,-7%,-1%,2%[59 µM],u,x
Cc1ccsc1C1NC(=O)c2c(sc3c2CCN(C)C3)N1 (stereo not drawn),194%[57.4 µM],-21%,u,40µM*,u,-7%
CC(=O)Nc1ccc(-n2c(CCC(=O)O)ccc2-c2ccc(C)cc2)cc1,-26%,x,-5%,14µM*,-31%,-32%
C[N+]1(CC(=O)OCCCc2ccccc2)CCOCC1,u,-22%,20%,71µM*,50µM*,45µM*
CCCn1nc(C(=O)N2CC(=O)Nc3ccccc32)c2ccccc2c1=O,0%,1%,21%,-6%[59 µM],-10%,11%
O=C(c1ccc(Cl)cc1)N1CC2(CCN(C3COC3)C2)Cc2ccccc21 (stereo not drawn),40µM*,x,x,x,x,x
CCOC(=O)c1c(C)[nH]c(C2=NNC(=Nc3ccccc3)SC2)c1C,-21%,u,u,45µM*,u,-37%
Cc1cccc(NCc2nnc(-c3ccccc3)o2)c1C,1%,u,-13%,5%,79µM*,-7%
Cc1ccc(COc2ccc(C3C(C#N)=C(N)Oc4cc(O)ccc43)cc2)cc1 (stereo not drawn),-7%,x,x,x,x,x
COc1cc(OC)c2c(-c3cccc(-c4ccc(CO)cc4)c3)cc(=O)oc2c1,x,u,29%,0%,-18%,x
